a7 integrin act = integrin-mediated muscular dystrophy alleviation activation. alpha7betagal myoblasts, beta-gal FDG fluorescence, 48 h. Potency, µM (doses to about 38.3 µM), without a hit: at the top dose activation, hits mostly activators. 350,000 compounds, 0.064% hits. AID 624291; active = well fitted activation curve with a large enough effect; inconclusive = small, poorly fitted or top-dose-only effect; inactive = no such curve, though single readings can be large or run the other way;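 note: potency is the fitted concentration of half-maximal effect; 100% = response of the positive control SU9516; nearly all actives have a fitted effect of over 60% in size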
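Alpha7betagal+/- myoblasts (passage 13) were plated 16-24 hr, then exposed to compounds (1:260 dilution of DMSO stock) for 48 hours at 37C. After MPER lysis, β-galactosidase reporter activity was read as FDG fluorescence (ex 480/em 540) after 30 minutes.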
DRD3 agonist = D3 dopamine receptor (human) agonism; P35462; D3R DiscoveRx beta-arrestin cells, luminescence, 90 min; max activation, %; 410,000 compounds, 0.58% hits; AID 652048; in the data active = max activation above about 30%; note: 0% is about no effect
Target sequence (P35462 whole entry, looked up): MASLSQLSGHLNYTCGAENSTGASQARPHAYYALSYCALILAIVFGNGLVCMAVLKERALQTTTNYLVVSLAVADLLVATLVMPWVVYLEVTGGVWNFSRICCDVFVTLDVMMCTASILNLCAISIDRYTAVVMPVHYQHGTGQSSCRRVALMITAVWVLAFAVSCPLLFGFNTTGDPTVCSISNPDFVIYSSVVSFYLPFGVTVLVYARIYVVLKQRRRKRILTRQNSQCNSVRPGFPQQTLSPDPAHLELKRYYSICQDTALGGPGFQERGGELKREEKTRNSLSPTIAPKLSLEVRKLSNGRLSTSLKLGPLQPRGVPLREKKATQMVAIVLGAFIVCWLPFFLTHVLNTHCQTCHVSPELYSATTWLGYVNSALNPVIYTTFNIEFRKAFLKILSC
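Agonist mode: compounds and dopamine controls were applied to plated cells for 90 min at 37 degrees C after an overnight attachment at 1500 cells/well. Luminescent read-out followed 30 - 60 minutes at room temperature with DiscoveRx detection reagent.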
DRD3 antagonist = D3 dopamine receptor (human) antagonism | max response, negative = inhibition, % | 360,000 compounds, 2.5% hits | P35462 | D3R cells, DiscoveRx beta-arrestin luminescence, antagonist mode; stronger effect = lower value; in the data active = max response below about -50%; inconclusive = no clear call, values can overlap the other calls; note: % is set by controls: 0 for no effect and ±100 for the full control effect
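Cells plated overnight at 1500 cells/well, then exposed to library compounds with dopamine controls for 90 minutes at 37 degrees C. DiscoveRx reagent added for 30–60 minutes at room temperature; luminescence read, quantitative HTS format.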
An asterisk follows results filed as active; ? = inconclusive; nt = no result shown; ! = repeats disagree; [ ] = another dose, or the depositor's remark. A selection: hits, their analogues and other compounds. The true share with any hit is near 2.9%.

SMILES | a7 integrin act | DRD3 agonist | DRD3 antagonist
COc1cc2[nH]c(=O)n(CCCCCC(=O)NCCCN3CCOCC3)c(=O)c2cc1OC | -17.7% | 2.9 | 5.5
O=C(c1ccco1)N1CCN(C2CN(C3CCCC3)S(=O)(=O)C2)CC1 (stereo unspecified) | nt | 4.9 | 18.5
CCc1nc2ccc(C(=O)Nc3cc(-c4ccccc4)ccc3OC)cn2c1N(C=O)CCC(C)C | nt | 69.0* | 5.9
COc1ccc2nc(NC(=O)c3nc(S(=O)(=O)Cc4ccccc4)ncc3Cl)sc2c1 | nt | -16.3 | nt
O=S(=O)(NCCC1=CCCCC1)c1cccc(S(=O)(=O)N2CCOCC2)c1 | -50.1% | 1.2 | -71.8*
CCC1CCC(N2CCN(c3ccccc3F)CC2)CC1 (stereo unspecified) | ? | -14.8 | -77.5*
Oc1ccc2ccccc2c1/C=N/n1cnnc1 | -27.0% | 1.2 | -7.4
Clc1ccc(N=c2ssnc2Cl)cc1 | -3.9% | 0.9 | 40.9
O=[N+]([O-])c1ccc(N2CCN(CCO)CC2)cc1NCc1ccco1 | -8.4% | -14.1 | -62.6*
CC(Oc1cc2oc(=O)c3c(c2cc1Cl)CCC3)C(=O)N1C[C@H]2C[C@@H](C1)c1cccc(=O)n1C2 (stereo partly specified) | -32.6% | -32.6 | -26.4
COc1cc2[nH]c(=O)c(C(=O)NCCCN3CCCCC3)c(O)c2cc1OC | -3.7% | -5.2 | -56.9*
COc1cc(-c2noc(-c3ccc(N4CCCCC4)c([N+](=O)[O-])c3)n2)cc(OC)c1OC | nt | 2.9 | nt
CCOC(=O)C(NC(C)=O)C(O)c1ccc([N+](=O)[O-])cc1 (stereo unspecified) | 22.9% | -0.1 | -5.3
COc1ccc(CNC(=O)c2ccc3c(c2)NC(=O)C(CS(=O)(=O)Cc2ccccc2Cl)N3)cc1 (stereo unspecified) | nt | 1.3 | nt
COc1ccc(Nc2ncnc3sc4c(c23)CCCC4)cc1 | nt | 3.8 | nt
Fc1ccc(NC(=S)N2CCCN(c3ccc(C(F)(F)F)cn3)CC2)c(F)c1 | -31.7% | 0.7 | 22.6
COc1cc([N+](=O)[O-])cc(/C=N/NC(=O)Cn2cncn2)c1O | ? | -26.4 | -75.9*
CCCN1CNc2c(c(=O)[nH]c(=S)n2CCc2ccc(OC)c(OC)c2)C1 | 42.6% | -12.7 | -18.4
O=c1cc(N2CCCCC2)c(-c2ccccc2)nn1Cc1c(Cl)cccc1Cl | -42.9% | -4.3 | -68.6*
Cc1cccc(NC(=O)c2ccc(C(=O)Nc3cccc(C)c3C)cc2)c1C | nt | 2.1 | nt
C(#Cc1ccccc1)CN1CCCCC1 | -15.3% | -10.9 | ?
O=[N+]([O-])c1ccc(N/N=C/c2sc(N3CCOCC3)nc2-c2ccccc2)c(S(=O)(=O)Nc2ccc(Cl)cc2)c1 | 0.0% | -29.4 | -70.1*
COc1ccc(S(N)(=O)=O)cc1C(=O)NCCCN1CCN(c2ccccc2OC)CC1 | -1.8% | -5.2 | -91.9*
Cc1ccccc1C(=NCCCN(C)C)c1ccccc1C | -36.1% | -9.5 | -75.3*
CC(C)=CCC[C@H](C)C[C@@H]1Cc2[nH]c(=S)[nH]c(=O)c2[C@@H](c2ccc(F)cc2)O1 | nt | -3.4 | -55.5*
SMILES | a7 integrin act | DRD3 agonist | DRD3 antagonist
CC1CCc2cc(F)ccc2N1C(=O)c1ccncc1 (stereo unspecified) | 5.6% | 2.6 | 11.4
CC(C)N(Cc1nc(-c2ccc(Cl)cc2)no1)C(=O)/C=C/c1ccccc1 | 20.9% | -33.0 | -8.8
O=C(CSc1nc(Nc2ccccc2)nc(N2CCOCC2)n1)Nc1ccc2c(c1)OCCO2 | 1.2% | 2.2 | 15.4
COC(=O)C1=C(C)N(Cc2ccccc2)C(=NCc2ccc(OC)cc2)N[C@H]1c1ccccc1 | -46.0% | -39.7 | -54.3*
CCCCN(C(=O)c1ccccc1F)c1c(N)n(CCC)c(=O)[nH]c1=O | -33.7% | 33.5* | 1.6
COC(=O)c1cc(S(=O)(=O)NCc2ccccc2OC)cn1C | ? | 5.7 | 16.8
COc1ccc(NC(=O)C2CCN(S(=O)(=O)c3ccc4[nH]c(=O)ccc4c3)CC2)cc1Cl | nt | 2.0 | nt
COc1ccc2sc(N(Cc3cccnc3)C(=O)c3ccco3)nc2c1 | nt | 1.4 | nt
Cc1ccc2ccc(C3C(=O)c4ccccc4C3=O)nc2c1 | 19.9% | -13.9 | -63.5*
c1ccc2c(c1)oc1c(Nc3ccc4c(c3)OCO4)ncnc12 | 0.5% | -3.7 | -27.2
O=C(CNC(=O)c1cccnc1)N/N=C/c1ccc(O)cc1O | 2.5% | 6.2 | 5.4
Cc1ccc(/C=N/NC(=O)c2cccs2)o1 | 1.6% | -9.7 | -24.1
O=C(c1cccs1)N1CCN(Cc2ccccn2)CC1 | 7.1% | 4.1 | 7.1
COc1cc(OC)c(OC)cc1CNCC1COc2ccccc2O1 (stereo unspecified) | -38.5% | -9.8 | 0.0
CCC(C)(C)NC(=O)C(c1cccn1C)N(C(=O)Cn1nnc2ccccc21)c1ccc(OC)cc1 (stereo unspecified) | 5.8% | 2.2 | 13.0
O=C(O)CC1CCC1CC(=O)O (stereo unspecified) | 14.9% | 7.7 | 16.5
CCC(C)(C)n1nnnc1CN1CCC(NC(=O)c2ccc(Br)cc2)CC1 | -6.2% | 7.6 | 0.0
O=C(N/N=C/c1sc(N2CCOCC2)nc1-c1ccccc1)c1ccccc1Cl | 17.7% | -1.6 | -11.7
COc1ccc(C(=O)Nc2nc3n(n2)C(c2ccccc2)C=C(c2ccccc2)N3)cc1 (stereo unspecified) | nt | 4.3 | nt
Nc1c(C(O)(C(F)(F)F)C(F)(F)F)cc(C(O)(C(F)(F)F)C(F)(F)F)c2ccccc12 | -54.2% | -0.4 | -82.7*
Cc1[nH]n(-c2ccccc2)c(=S)c1C=Nc1cccc([N+](=O)[O-])c1 | -10.4% | -5.3 | -99.5*
O=[N+]([O-])c1ccc(/C=N/NC(=S)Nc2ccc(Cl)cc2Cl)s1 | -58.4% | -18.6 | -56.3*
O=C(ONC(=O)C1CCCCC1C(=O)NOC(=O)c1ccccc1)c1ccccc1 (stereo unspecified) | -15.2% | 82.0* | 145.2
OCCOCCN1CCN(C2=Nc3ccccc3Sc3ccccc32)CC1 | nt | nt | -66.4*
CCS(=O)(=O)N1CCC(C(=O)NCc2cccnc2)CC1 | 10.0% | 2.7 | 4.7
SMILES | a7 integrin act | DRD3 agonist | DRD3 antagonist
O=Cc1cccn1-c1ncc(Br)cn1 | -3.8% | 2.3 | 9.8
OCCNCCOCCOc1ccccc1-c1ccccc1 | -51.3% | -3.8 | -16.3
COC(=O)c1cccnc1-n1c(=O)c2cccnc2n(CC(=O)Nc2ccc(C)cc2C)c1=O | nt | 5.4 | nt
O=C1O[C@@H](c2ccccc2)C[C@@H](O)[C@H](O)CCCCc2ccccc21 | nt | -13.8 | 0.0
O=C(NCc1nc2ccccc2[nH]1)C1=C[C@@H](C2CCCCC2)C[C@@H](OCc2ccc(CO)cc2)O1 | -39.6% | 11.3 | 78.9
COc1cc(NC(=O)OCc2ccccc2)c2ncccc2c1 | ? | 34.4* | 16.3
CN1CCSc2ccc(C(=O)Nc3ccc(Cl)cc3)cc21 | ? | -11.1 | -23.8
O=C(NC(c1cccnc1)c1ccc2c(c1)OCO2)C1CCN(CCOc2ccc(Cl)cc2Cl)CC1 (stereo unspecified) | nt | -13.8 | -68.8*
O=C1CC(=O)N(c2cccc(F)c2)N1 | 11.3% | -12.5 | -50.8*
COc1ccc(CC(=O)Nc2ccc3nc(SC)sc3c2)cc1OC | 0.0% | 4.6 | 0.0

Assay outcomes deposited in PubChem by National Center for Advancing Translational Sciences (NCATS).
